Laboratory results published in the supplement of paper PMC8728848.
The sample as a whole holds a higher share of the strongest signals than the screen did.

Columns and labels:
Experiment in all cases: glycan array binding signal (z-score within array); higher = stronger binding
Conditions in all cases: glycan notation: IUPAC condensed, linker removed
[1] = target: Fuc(a1-2)Gal(b1-3)GalNAc(b1-4)[Neu5Ac(a2-3)]Gal(b1-4)Glc
In short: (§1)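 Glycan array data came from 3228 arrays in the Consortium for Functional Glycomics database, and only arrays with an available protein sequence were kept. Glycan names were put into IUPAC-condensed notation, and columns mapping to the same glycan were averaged. The binding signal is a within-array Z-score, averaged across arrays of one protein sequence run at different concentrations or buffers and across linkers. A negative Z-score can be read as non-binding.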

Fuc(a1-2)Gal(b1-4)GlcNAc = target: Fuc(a1-2)Gal(b1-4)GlcNAc
In short: as §1

[2] = target: Fuc(a1-2)Gal(b1-4)GlcNAc(b1-2)Man(a1-3)[Fuc(a1-2)Gal(b1-4)GlcNAc(b1-2)Man(a1-6)]Man(b1-4)GlcNAc(b1-4)[Fuc(a1-6)]GlcNAc
In short: as §1

[3] = target: Fuc(a1-2)[Gal(a1-3)]Gal(b1-3)GlcNAc
In short: as §1

[4] = target: Fuc(a1-2)[Gal(a1-3)]Gal(b1-3)GlcNAc(b1-6)GalNAc
In short: as §1

[5] = target: Fuc(a1-2)[GalNAc(a1-3)]Gal(b1-4)GlcNAc(b1-2)Man
In short: as §1

[6] = target: Fuc(a1-2)[GalNAc(a1-3)]Gal(b1-4)GlcNAc(b1-2)Man(a1-3)[Fuc(a1-2)[GalNAc(a1-3)]Gal(b1-4)GlcNAc(b1-2)Man(a1-6)]Man(b1-4)GlcNAc(b1-4)[Fuc(a1-6)]GlcNAc
In short: as §1

[7] = target: Fuc(a1-3)[Gal(b1-4)]GlcNAc(b1-6)[Gal(b1-3)GlcNAc(b1-3)]Gal(b1-4)Glc
In short: as §1

[8] = target: Gal(a1-3)Gal(b1-4)GlcNAc(b1-6)GalNAc
In short: as §1

Gal(b1-3)Gal(b1-4)GlcNAc = target: Gal(b1-3)Gal(b1-4)GlcNAc
In short: as §1

[9] = target: Gal(b1-3)GalNAc(b1-4)[Neu5Ac(a2-3)]Gal(b1-4)Glc
In short: as §1

Gal(b1-4)Glc = target: Gal(b1-4)Glc
In short: as §1

[10] = target: Gal(b1-4)GlcNAc(a1-6)Gal(b1-4)GlcNAc
In short: as §1

[11] = target: Gal(b1-4)GlcNAc(b1-2)Man(a1-3)[Gal(b1-4)GlcNAc(b1-2)Man(a1-6)][Gal(b1-4)GlcNAc(b1-4)]Man(b1-4)GlcNAc(b1-4)[Fuc(a1-6)]GlcNAc
In short: as §1

[12] = target: Gal(b1-4)GlcNAc(b1-2)Man(a1-6)[GlcNAc(b1-2)Man(a1-3)]Man(b1-4)GlcNAc(b1-4)GlcNAc
In short: as §1

[13] = target: Gal(b1-4)GlcNAc(b1-3)Gal(b1-4)GlcNAc(b1-2)Man(a1-3)[Gal(b1-4)GlcNAc(b1-3)Gal(b1-4)GlcNAc(b1-2)Man(a1-6)]Man(b1-4)GlcNAc(b1-4)GlcNAc
In short: as §1

[14] = target: Gal(b1-4)GlcNAc(b1-3)Gal(b1-4)GlcNAc(b1-2)[Gal(b1-4)GlcNAc(b1-3)Gal(b1-4)GlcNAc(b1-6)]Man(a1-6)[Gal(b1-4)GlcNAc(b1-3)Gal(b1-4)GlcNAc(b1-2)Man(a1-3)]Man(b1-4)GlcNAc(b1-4)[Fuc(a1-6)]GlcNAc
In short: as §1

[15] = target: Gal(b1-4)GlcNAc(b1-3)Gal(b1-4)GlcNAc(b1-3)Gal(b1-4)GlcNAc(b1-3)Gal(b1-4)GlcNAc(b1-2)Man(a1-3)[Gal(b1-4)GlcNAc(b1-3)Gal(b1-4)GlcNAc(b1-3)Gal(b1-4)GlcNAc(b1-3)Gal(b1-4)GlcNAc(b1-2)Man(a1-6)]Man(b1-4)GlcNAc(b1-4)GlcNAc
In short: as §1

[16] = target: Gal(b1-4)GlcNAc(b1-3)Gal(b1-4)GlcNAc(b1-3)Gal(b1-4)GlcNAc(b1-3)Gal(b1-4)GlcNAc(b1-2)Man(a1-3)[Gal(b1-4)GlcNAc(b1-3)Gal(b1-4)GlcNAc(b1-3)Gal(b1-4)GlcNAc(b1-3)Gal(b1-4)GlcNAc(b1-2)Man(a1-6)]Man(b1-4)GlcNAc(b1-4)[Fuc(a1-6)]GlcNAc
In short: as §1

[17] = target: Gal(b1-4)GlcNAc(b1-3)Gal(b1-4)GlcNAc(b1-3)Gal(b1-4)GlcNAc(b1-3)Gal(b1-4)GlcNAc(b1-3)Gal(b1-4)GlcNAc(b1-2)Man(a1-3)[Gal(b1-4)GlcNAc(b1-3)Gal(b1-4)GlcNAc(b1-3)Gal(b1-4)GlcNAc(b1-3)Gal(b1-4)GlcNAc(b1-3)Gal(b1-4)GlcNAc(b1-2)Man(a1-6)]Man(b1-4)GlcNAc(b1-4)[Fuc(a1-6)]GlcNAc
In short: as §1

Gal3S(b1-4)Glc = target: Gal3S(b1-4)Glc
In short: as §1

[18] = target: Glc(a1-4)Glc(a1-4)Glc(a1-4)Glc
In short: as §1

[19] = target: GlcNAc(b1-2)[GlcNAc(b1-6)]Man(a1-6)[GlcNAc(b1-2)Man(a1-3)]Man(b1-4)GlcNAc(b1-4)[Fuc(a1-6)]GlcNAc
In short: as §1

[20] = target: GlcNAc(b1-3)Gal(b1-4)GlcNAc(b1-2)[GlcNAc(b1-3)Gal(b1-4)GlcNAc(b1-6)]Man(a1-6)[GlcNAc(b1-3)Gal(b1-4)GlcNAc(b1-2)Man(a1-3)]Man(b1-4)GlcNAc(b1-4)GlcNAc
In short: as §1

[21] = target: GlcNAc(b1-3)Gal(b1-4)GlcNAc(b1-3)Gal(b1-4)GlcNAc(b1-2)Man(a1-3)[GlcNAc(b1-3)Gal(b1-4)GlcNAc(b1-3)Gal(b1-4)GlcNAc(b1-2)Man(a1-6)]Man(b1-4)GlcNAc(b1-4)GlcNAc
In short: as §1

[22] = target: GlcNAc(b1-3)Gal(b1-4)GlcNAc(b1-3)Gal(b1-4)GlcNAc(b1-2)[GlcNAc(b1-3)Gal(b1-4)GlcNAc(b1-3)Gal(b1-4)GlcNAc(b1-6)]Man(a1-6)[GlcNAc(b1-3)Gal(b1-4)GlcNAc(b1-3)Gal(b1-4)GlcNAc(b1-2)Man(a1-3)]Man(b1-4)GlcNAc(b1-4)[Fuc(a1-6)]GlcNAc
In short: as §1

[23] = target: GlcNAc(b1-3)Gal(b1-4)GlcNAc(b1-3)Gal(b1-4)GlcNAc(b1-3)Gal(b1-4)GlcNAc(b1-2)Man(a1-3)[GlcNAc(b1-3)Gal(b1-4)GlcNAc(b1-3)Gal(b1-4)GlcNAc(b1-3)Gal(b1-4)GlcNAc(b1-2)Man(a1-6)]Man(b1-4)GlcNAc(b1-4)[Fuc(a1-6)]GlcNAc
In short: as §1

[24] = target: GlcNAc(b1-3)Gal(b1-4)GlcNAc(b1-3)Gal(b1-4)GlcNAc(b1-3)Gal(b1-4)GlcNAc(b1-2)[GlcNAc(b1-3)Gal(b1-4)GlcNAc(b1-3)Gal(b1-4)GlcNAc(b1-3)Gal(b1-4)GlcNAc(b1-6)]Man(a1-6)[GlcNAc(b1-3)Gal(b1-4)GlcNAc(b1-3)Gal(b1-4)GlcNAc(b1-3)Gal(b1-4)GlcNAc(b1-2)Man(a1-3)]Man(b1-4)GlcNAc(b1-4)[Fuc(a1-6)]GlcNAc
In short: as §1

GlcNAc(b1-3)GalNAc = target: GlcNAc(b1-3)GalNAc
In short: as §1

[25] = target: GlcNAc(b1-3)[GlcNAc(b1-4)][GlcNAc(b1-6)]GlcNAc
In short: as §1

[26] = target: Man(a1-2)Man(a1-3)[Man(a1-2)Man(a1-6)]Man(a1-6)[Man(a1-2)Man(a1-2)Man(a1-3)]Man
In short: as §1

[27] = target: Neu5Ac(a2-3)Gal(b1-3)[Fuc(a1-4)]GlcNAc
In short: as §1

[28] = target: Neu5Ac(a2-3)Gal(b1-4)GlcNAc(b1-2)Man(a1-3)[Neu5Ac(a2-3)Gal(b1-4)GlcNAc(b1-2)Man(a1-6)]Man(b1-4)GlcNAc(b1-4)GlcNAc
In short: as §1

[29] = target: Neu5Ac(a2-3)Gal(b1-4)GlcNAc(b1-2)[Neu5Ac(a2-3)Gal(b1-4)GlcNAc(b1-6)]Man(a1-6)[Neu5Ac(a2-3)Gal(b1-4)GlcNAc(b1-2)Man(a1-3)][GlcNAc(b1-4)]Man(b1-4)GlcNAc(b1-4)GlcNAc
In short: as §1

[30] = target: Neu5Ac(a2-3)Gal(b1-4)[Fuc(a1-3)]GlcNAc(b1-3)Gal(b1-4)[Fuc(a1-3)]GlcNAc(b1-3)Gal(b1-4)[Fuc(a1-3)]GlcNAc
In short: as §1

[31] = target: Neu5Ac(a2-3)Gal(b1-4)[Fuc(a1-3)]GlcNAc(b1-6)[Gal(b1-3)]GalNAc
In short: as §1

[32] = target: Neu5Ac(a2-6)Gal(b1-4)GlcNAc(b1-2)[Neu5Ac(a2-6)Gal(b1-4)GlcNAc(b1-4)]Man(a1-3)[GlcNAc(b1-4)][Neu5Ac(a2-6)Gal(b1-4)GlcNAc(b1-4)Man(a1-6)]Man(b1-4)GlcNAc(b1-4)GlcNAc
In short: as §1

[33] = target: Neu5Ac(a2-6)Gal(b1-4)GlcNAc(b1-3)Gal(b1-4)GlcNAc(b1-3)Gal(b1-4)GlcNAc(b1-2)Man(a1-3)[Neu5Ac(a2-6)Gal(b1-4)GlcNAc(b1-3)Gal(b1-4)GlcNAc(b1-3)Gal(b1-4)GlcNAc(b1-2)Man(a1-6)]GalNAc
In short: as §1

[34] = target: Neu5Ac(a2-6)GalNAc(b1-4)GlcNAc6S
In short: as §1

[35] = target: Neu5Gc(a2-3)Gal(b1-4)[Fuc(a1-3)]GlcNAc
In short: as §1

B1: Pwp6 (Candida glabrata) (protein)
chain: MGSSHHHHHHSSGLVPRGSHMASANLPKLTNICQIPDNVKKTSGFKGEIRRIGLFPPGGDYTYLLKFPSTGSTASDTISLTTKPQLSTSGWFPSLFGHTYFIKADLLVYMVAYFVPTETGEYTFKLVNSDDAAVMYVGNPSAFPCGSIDTWPEPRKEDINVCDKISASTKLYMEKGLAYPVRLVWYNGGGDGQFNAQFIDPSGTTHTDWNGYVWQYDACTDCDYK
Q: What does the source list for B1?
A: glycan array binding signal (z-score) [1]: -0.318; glycan array binding signal (z-score) (Fuc(a1-2)Gal(b1-4)GlcNAc): -0.848; glycan array binding signal (z-score) [2]: 0.09; glycan array binding signal (z-score) [3]: -0.701; glycan array binding signal (z-score) [4]: -0.097; glycan array binding signal (z-score) [5]: -0.201; glycan array binding signal (z-score) [6]: 0.167; glycan array binding signal (z-score) [7]: -0.265; glycan array binding signal (z-score) [8]: 0.221; glycan array binding signal (z-score) (Gal(b1-3)Gal(b1-4)GlcNAc): -0.617; glycan array binding signal (z-score) [9]: -0.134; glycan array binding signal (z-score) (Gal(b1-4)Glc): -0.681; glycan array binding signal (z-score) [10]: -0.631; glycan array binding signal (z-score) [11]: -0.334; glycan array binding signal (z-score) [12]: 0.606; glycan array binding signal (z-score) [13]: 2.96; glycan array binding signal (z-score) [14]: 0.465; glycan array binding signal (z-score) [15]: 5.06; glycan array binding signal (z-score) [16]: 3.31; glycan array binding signal (z-score) [17]: 1.2; glycan array binding signal (z-score) (Gal3S(b1-4)Glc): -0.252; glycan array binding signal (z-score) [18]: -0.556; glycan array binding signal (z-score) [19]: 0.023; glycan array binding signal (z-score) [20]: 2.94; glycan array binding signal (z-score) [21]: 3.63; glycan array binding signal (z-score) [22]: 3.3; glycan array binding signal (z-score) [23]: 3.79; glycan array binding signal (z-score) [24]: 3.71; glycan array binding signal (z-score) (GlcNAc(b1-3)GalNAc): -0.863; glycan array binding signal (z-score) [25]: -0.466; glycan array binding signal (z-score) [26]: -0.603; glycan array binding signal (z-score) [27]: -0.364; glycan array binding signal (z-score) [28]: 4.2; glycan array binding signal (z-score) [29]: 1.89; glycan array binding signal (z-score) [30]: -0.179; glycan array binding signal (z-score) [31]: -0.222; glycan array binding signal (z-score) [32]: -0.266; glycan array binding signal (z-score) [33]: 8.45; glycan array binding signal (z-score) [34]: 0.14; glycan array binding signal (z-score) [35]: -0.654
